We go through 37 compounds from PubChem BioAssay (Tox21).

SMILES strings stand for the structures. “And” between values parts separate entries of the source, which are not always exact repeats. Identical values can stand only once. Records with an inconclusive call do not appear. Values without a mark were called inactive. The source made the active and inactive calls. The call rests on the fitted dose curve; in most records, active means well fitted curve in the direction sought with a large enough effect in the repeat runs; inconclusive means weak or mixed curves; inactive means no such curve, though single readings can be large; an effect the other way counts as inactive or inconclusive.
On the % scale 0 is the no-effect control and ±100 the full control effect; potency means the concentration at half of the fitted maximal effect.

System in one experiment: not listed separately
The experiment can be described thus: qHTS assay to identify small molecule agonists of the retinoic acid receptor (RAR) signaling pathway (AID 1159553). The settings on record: C3RL4 RARE luciferase reporter, agonist, 6 h; series mostly up to 73.3 µM; activation: at the top concentration. An outline of the steps:
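Seed C3RL4 reporter cells at 1,000 per well and incubate overnight at 37 C. Add compounds in DMSO, incubate 6 hr. Add luciferase reagent, wait 30 min at room temperature, read luminescence.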
In general terms: qHTS replaces the single test concentration by a dilution series.
Take `O=[N+]([O-])c1cccc2cccc([N+](=O)[O-])c12`: the “activation” value was -4.85% [at 94.8 µM].
For the compound `O=NN(CCO)CCO`, the “activation” value is -1.64%.
Same read-out and setting: the figure for `Nc1ccc(Cl)cc1C(=O)c1ccccc1F` is -0.0658%; for `COC(=O)c1cc(Oc2ccc(Cl)cc2Cl)ccc1[N+](=O)[O-]` it is -4.25%; for `C#CCO` it is -0.296%.
On the same count and under the same terms, the figure for `CCc1cccc(C)c1N(C(=O)CCl)[C@@H](C)COC` is -0.656%.
The same measure, in the same setting: under `Oc1cc(Cl)c(Cl)c(Cl)c1Cl` stands -9.64%; under `COC(=O)N(OC)c1ccccc1COc1ccn(-c2ccc(Cl)cc2)n1`, -3.28%.
With `COc1nc(C)nc(NC(=O)NS(=O)(=O)c2ccccc2Cl)n1`, the “activation” value was 0.691%.
As for `Clc1cc(Cl)c(-c2cc(Cl)c(Cl)cc2Cl)cc1Cl`, the “activation” value is -2.11%.
For `CNC(=O)Oc1cc(C)cc(C(C)C)c1`, the “activation” value is -5.78%.
For the compound `ClCBr`, the “activation” value was 0.126% [at 94.8 µM].
As for `c1ccc(N=NNc2ccccc2)cc1`, the Potency is 3.17 µM (active) and 7.7 µM (active).
On the same count and under the same terms, the figure for `CN(C)c1ccc(N)cc1` is 596 nM (active).
With `Nc1c(Cl)c(Cl)c(Cl)c(Cl)c1Cl`, the “activation” value is 9.99%.
For `CCC1(CC)C(=O)N=C(O)NC1=O`, the “activation” value is 0.902%.
On to `COP(=O)(OC)Oc1ccc([N+](=O)[O-])cc1`, for which the “activation” value was 0.299%.
The same measure, in the same setting: the figure for `CC(C)Br` is 0.615%.
As for `O=S(=O)(O)F`, the “activation” value was -3.56% [at 94.8 µM].
Still for that read-out and setting: the figure for `NC(=O)C(Cl)Cl` is -0.293%.
As for `CCC(C)c1cccc(C(C)CC)c1O` (stereo unspecified), the “activation” value is -5.14%.
The same measure, in the same setting: the figure for `CCCCN(CCCC)C(=S)S` is 3.26%.
Turning to `O=[N+]([O-])c1ccccc1-c1ccccc1`, the “activation” value was 0.396%.
The same measure, in the same setting: the figure for `C[N+]1(C)[C@@H]2CC[C@H]1CC(OC(=O)C(CO)c1ccccc1)C2` (stereo partly specified) is 0.903%; for `CO/N=C(\C(=O)OC)c1ccccc1CO/N=C(\C)c1cccc(C(F)(F)F)c1` it is -10%.
Regarding `COP(=S)(OC)Oc1nc(Cl)c(Cl)cc1Cl`, the “activation” value is 0.282%.
With `S=C=Nc1ccccc1`, the Potency is 70800 nM (active).

System in another experiment: not listed separately
The experiment can be described thus: qHTS assay to identify small molecule antagonists of the estrogen related receptor (ERR) signaling pathway from Tox21 library - cell viability counter screen (AID 1224834). Further: nearly all actives have a fitted effect of over 30% in size. The settings on record: ERR reporter cells viability, CellTiter-Fluor, 17.5 h; series mostly up to 92.4 µM; viability change, negative = cytotoxic: at the top concentration. An outline of the steps:
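ERR cells, 2,000/well; 6 h settle at 37 C/5% CO2; pin-tool compound transfer in DMSO; 17.5 h at 37 C; CellTiter-Fluor, 30 min; fluorescence intensity.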
On to `O=NN(CCO)CCO`, for which the “viability change, negative = cytotoxic” value was -1.73%.
The same measure, in the same setting: under `CCN(CC)Cc1nccn1-c1ccc([N+](=O)[O-])cc1C(=O)c1ccccc1Cl` stands -14.6% [at 42.5 µM]; under `C#CCO`, 0.655%.
Consider `CC(C)N(C(=O)CCl)c1ccccc1`, for which the Potency was 21.7 µM (active).
Still for that read-out and setting: under `Fc1ccc(C(OCCN2CCN(CCCc3ccccc3)CC2)c2ccc(F)cc2)cc1` stands 26.6 µM (active).
As for `CCCCn1cc[n+](C)c1.[Cl][Fe-]([Cl])([Cl])[Cl]`, the “viability change, negative = cytotoxic” value is 0.524%.
On to `COc1nc(C)nc(NC(=O)NS(=O)(=O)c2ccccc2Cl)n1`, for which the “viability change, negative = cytotoxic” value was 5.22%.
In the case of `CNC(=O)Oc1cc(C)cc(C(C)C)c1`, the “viability change, negative = cytotoxic” value is -6.31%.
The same measure, in the same setting: under `ClCBr` stands 2.16%.
Turning to `c1ccc(N=NNc2ccccc2)cc1`, the Potency is 39.9 µM (active) and 27.3 µM (active).
`CCC[CH2][Sn]([CH2]CCC)([CH2]CCC)[O][Sn]([CH2]CCC)([CH2]CCC)[CH2]CCC`: the Potency was 1.06 µM (active).
For the compound `CN(C)c1ccc(N)cc1`, the Potency is 23.7 µM (active).
With `Nc1c(Cl)c(Cl)c(Cl)c(Cl)c1Cl`, the “viability change, negative = cytotoxic” value was 6.21%.
Consider `CC(C)Br`, for which the “viability change, negative = cytotoxic” value was 1.68%.
Same read-out and setting: the figure for `CCn1cc[n+](C)c1` (tested in a mixture with another compound) is 2.37%; for `O=S(=O)(O)F` it is 0.397%.
On the same count and under the same terms, the figure for `NC(=O)C(Cl)Cl` is -0.16%; for `CCCCN(CCCC)C(=S)S` it is 0.601%.
On to `CCN(CC)C(=S)S`, for which the Potency is 54.9 µM (active) and 13.6 µM (active) and 24.3 µM (active).
`O=[N+]([O-])c1ccccc1-c1ccccc1`: the “viability change, negative = cytotoxic” value is 1.51%.
Same read-out and setting: under `C[N+]1(C)[C@@H]2CC[C@H]1CC(OC(=O)C(CO)c1ccccc1)C2` (stereo partly specified) stands 0.621% [at 42.5 µM]; under `CO/N=C(\C(=O)OC)c1ccccc1CO/N=C(\C)c1cccc(C(F)(F)F)c1`, -9.35%.
The same measure, in the same setting: under `COP(=S)(OC)Oc1nc(Cl)c(Cl)cc1Cl` stands 1.64%.
As for `S=C=Nc1ccccc1`, the “viability change, negative = cytotoxic” value was 0.995%.

The target in another experiment is Luciferin 4-monooxygenase (Photinus pyralis) (UniProt P08659). The experiment in a line: qHTS assay to identify small molecule inhibitors of firefly luciferase (AID 1224835). Further: nearly all actives have a fitted effect of over 25% in size. The note with it: purified P. pyralis luciferase, luminescence inhibition; series mostly up to 115 µM; activity change, negative = inhibition: at the top concentration. The method, boiled down: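 Biochemical qHTS: compounds run as interplate titrations against purified firefly enzyme, with D-luciferin and ATP each at its KM concentration. Light output recorded by CCD imaging.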
Sequence of Luciferin 4-monooxygenase (Photinus pyralis) (P08659 whole entry, looked up): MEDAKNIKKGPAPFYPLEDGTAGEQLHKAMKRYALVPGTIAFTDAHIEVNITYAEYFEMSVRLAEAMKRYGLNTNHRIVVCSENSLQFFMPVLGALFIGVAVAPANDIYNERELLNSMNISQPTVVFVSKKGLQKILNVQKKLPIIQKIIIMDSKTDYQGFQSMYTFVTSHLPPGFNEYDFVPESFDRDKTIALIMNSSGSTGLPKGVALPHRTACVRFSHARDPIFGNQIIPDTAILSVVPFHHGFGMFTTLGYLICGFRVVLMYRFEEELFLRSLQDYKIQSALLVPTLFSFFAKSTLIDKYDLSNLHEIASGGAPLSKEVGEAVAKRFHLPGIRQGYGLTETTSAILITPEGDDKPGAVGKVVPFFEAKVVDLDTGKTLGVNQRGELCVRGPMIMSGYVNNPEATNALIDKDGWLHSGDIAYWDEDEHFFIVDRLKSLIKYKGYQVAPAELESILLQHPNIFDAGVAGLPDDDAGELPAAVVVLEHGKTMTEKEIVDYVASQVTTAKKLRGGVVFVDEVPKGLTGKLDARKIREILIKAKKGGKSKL
`O=[N+]([O-])c1cccc2cccc([N+](=O)[O-])c12`: the “activity change, negative = inhibition” value was -6.02%.
For the compound `CCN1CCC2(CC1)COc1cc3c(cc12)N(C(=O)c1ccc(-c2ccc(-c4nnc(C)o4)cc2C)cc1)CC3`, the “activity change, negative = inhibition” value is -0.167%.
Same read-out and setting: the figure for `CCN(CC)Cc1nccn1-c1ccc([N+](=O)[O-])cc1C(=O)c1ccccc1Cl` is -1.94% [at 52.9 µM]; for `Nc1ccc(Cl)cc1C(=O)c1ccccc1F` it is -2.8% [at 52.9 µM].
With `COC(=O)c1cc(Oc2ccc(Cl)cc2Cl)ccc1[N+](=O)[O-]`, the “activity change, negative = inhibition” value is -0.418%.
Still for that read-out and setting: under `C#CCO` stands 2.19%; under `CCc1cccc(C)c1N(C(=O)CCl)[C@@H](C)COC`, 0.446%.
With `CC(C)N(C(=O)CCl)c1ccccc1`, the Potency entry is “inactive”.
For the compound `Fc1ccc(C(OCCN2CCN(CCCc3ccccc3)CC2)c2ccc(F)cc2)cc1`, the “activity change, negative = inhibition” value is 3.83% [at 52.9 µM].
The same measure, in the same setting: under `COc1nc(C)nc(NC(=O)NS(=O)(=O)c2ccccc2Cl)n1` stands 0.046%; under `Clc1cc(Cl)c(-c2cc(Cl)c(Cl)cc2Cl)cc1Cl`, 0.139% [at 52.9 µM].
On the same count and under the same terms, the figure for `CNC(=O)Oc1cc(C)cc(C(C)C)c1` is 0.438%.
Consider `ClCBr`, for which the “activity change, negative = inhibition” value is 0.825%.
For `c1ccc(N=NNc2ccccc2)cc1`, the Potency was 6.54 µM (active) and 6.33 µM (active).
Turning to `CN(C)c1ccc(N)cc1`, the Potency was 1.74 µM (active).
With `Nc1c(Cl)c(Cl)c(Cl)c(Cl)c1Cl`, the “activity change, negative = inhibition” value is -7.74%.
Still for that read-out and setting: the figure for `CCC1(CC)C(=O)N=C(O)NC1=O` is -3.51%; for `COP(=O)(OC)Oc1ccc([N+](=O)[O-])cc1` it is -1.1%.
With `CC(C)Br`, the “activity change, negative = inhibition” value was 0.819%.
Same read-out and setting: the figure for `CCn1cc[n+](C)c1` (tested in a mixture with another compound) is 11.1%.
On to `C=C(C)C(=O)[O][Sn]([CH2]CCC)([CH2]CCC)[CH2]CCC`, for which the Potency is 35.6 µM (active).
Take `O=S(=O)(O)F`: the “activity change, negative = inhibition” value was -5.19%.
As for `N#Cc1sc2c(=O)c3ccccc3c(=O)c=2sc1C#N`, the Potency was 4.48 µM (active).
Turning to `NC(=O)C(Cl)Cl`, the “activity change, negative = inhibition” value is -1.16%.
On to `CCC(C)c1cccc(C(C)CC)c1O` (stereo unspecified), for which the “activity change, negative = inhibition” value was -11.1%.
Still for that read-out and setting: under `CCCCN(CCCC)C(=S)S` stands -0.266%; under `CCN(CC)C(=S)S`, -12.1%.
As to `O=[N+]([O-])c1ccccc1-c1ccccc1`, the “activity change, negative = inhibition” value was -11.5%.
For the compound `C[N+]1(C)[C@@H]2CC[C@H]1CC(OC(=O)C(CO)c1ccccc1)C2` (stereo partly specified), the “activity change, negative = inhibition” value is -1.95% [at 52.9 µM].
For the compound `CO/N=C(\C(=O)OC)c1ccccc1CO/N=C(\C)c1cccc(C(F)(F)F)c1`, the “activity change, negative = inhibition” value is 1.16%.
